Data on 13 compounds can be found in PubChem BioAssay (NCI).

The panel holds about 83,000 compounds, 20% with a hit somewhere; the sample as a whole holds those more often.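 Treatment: one concentration, 48 hours, 96-well format. Scoring: percent growth, with anything below 10 considered active.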 Values without a mark were called inactive. Activity calls are given as the source filed them.

Among the test systems are NCI-H23 lung; NCI-H226 lung; NCI-H322M lung; HOP-62 NSCLC; NCI-H460 lung; HOP-92 NSCLC; NCI-H522 lung; A549/ATCC NSCLC; 786-0 renal; COLO 205 colon.
What all share (experiment): NCI-60 one-dose screen, 48 h (100 = growth as untreated, 0 = no growth, -100 = all killed)
Common to all, as to conditions: 10 µM unless noted

As for `C=C1C(=O)O[C@H]2[C@H]1CC/C(COC(=O)NCc1ccc(Cn3c(=O)sn(-c4ccc(C#N)cc4)c3=O)cc1)=C\CC[C@@]1(C)O[C@@H]21`, the growth in the assay with NCI-H23 lung was 78.2%; in the assay with NCI-H226 lung it was 95.5%; with NCI-H322M lung it was 104%; with HOP-62 NSCLC, 92.2%; with NCI-H460 lung it was 104%; in the assay with HOP-92 NSCLC it was 26.1%. Besides, the growth in the assay on NCI-H522 lung was -28% (active); in the assay with A549/ATCC NSCLC, 96.7%; in the assay on 786-0 renal, 66.1%; in the assay on COLO 205 colon, 38.1%.
Take `CC1(C)CC2=C3C=C[C@@H]4[C@@]5(C)CCC(=O)C(C)(C)[C@@H]5CC[C@@]4(C)[C@]3(C)CC[C@@]2(C(=O)O)C[C@H]1O`: the growth was 23.2% with NCI-H23 lung; 25.5% in the assay on NCI-H226 lung; 26.6% in the assay on NCI-H322M lung; 30.1% with HOP-62 NSCLC; 18% with NCI-H460 lung; -7.2% (active) in the assay with HOP-92 NSCLC. Further, the growth in the assay on NCI-H522 lung is 26.4%; in the assay on A549/ATCC NSCLC, 26.3%; in the assay with 786-0 renal, 17.2%; in the assay on COLO 205 colon it was 29.2%.
On to `COc1cc(-c2nc3cc(Cl)c(Cl)cc3[nH]2)ccc1OCC(=O)N=Nc1c(O)[nH]c2ccc(Cl)cc12`, for which the growth in the assay with NCI-H23 lung is -3.62% (active); with NCI-H226 lung, 30.4%; in the assay with NCI-H322M lung, 35.2%; in the assay with HOP-62 NSCLC, -36.7% (active); in the assay with NCI-H460 lung, 5.88% (active); in the assay on HOP-92 NSCLC, -19.7% (active). In addition, the growth is 4.94% (active) with NCI-H522 lung, 45.8% in the assay on A549/ATCC NSCLC, 2.74% (active) with 786-0 renal and -63.3% (active) in the assay with COLO 205 colon.
For `Fc1cc(Nc2ccc3c(OCCCN4CCOCC4)cccc3n2)ccc1Cl`, the growth was 61.1% in the assay with NCI-H23 lung; 68.8% with NCI-H226 lung; 45.3% in the assay on NCI-H322M lung; 39.2% with HOP-62 NSCLC; 21.1% in the assay with NCI-H460 lung; 27.3% with HOP-92 NSCLC. In addition, the growth in the assay on NCI-H522 lung was -15.5% (active); in the assay on A549/ATCC NSCLC it was 25.7%; in the assay on 786-0 renal it was 1.04% (active); in the assay with COLO 205 colon, -50.2% (active).
In the case of `CCOc1cccc(/C=N/NC(=O)c2cccc(Nc3ccnc(C(F)(F)F)c3)c2)c1O`, the growth was 24.9% in the assay with NCI-H23 lung; 32.9% in the assay on NCI-H226 lung; 36.5% in the assay with NCI-H322M lung; 12.3% with HOP-62 NSCLC; 7.86% (active) in the assay with NCI-H460 lung; 51.3% with HOP-92 NSCLC. Moreover, the growth in the assay on NCI-H522 lung is 40.4%; in the assay with A549/ATCC NSCLC it was 38%; with 786-0 renal, 2.63% (active); in the assay on COLO 205 colon, 37%.
As for `S=c1[nH]c(=S)c2c(-c3ccccc3)c(-c3ccccc3)oc2[nH]1`, the growth in the assay on NCI-H23 lung was 97.8%; in the assay on NCI-H226 lung, 92.7%; with NCI-H322M lung, 118%; in the assay with HOP-62 NSCLC, 92.6%; in the assay with NCI-H460 lung, 108%; in the assay with HOP-92 NSCLC, 100%. Further, the growth in the assay on NCI-H522 lung was 97.5%; with A549/ATCC NSCLC it was 95.7%; in the assay on 786-0 renal, 103%; with COLO 205 colon, 120%.
On to `O=C1/C(=C/c2ccccc2F)CN(C(=O)C(Cl)Cl)C/C1=C\c1ccccc1F`, for which the growth in the assay with NCI-H23 lung is -33.2% (active); with NCI-H226 lung it was 39.4%; in the assay on NCI-H322M lung it was -18.5% (active); in the assay with HOP-62 NSCLC, 13.8%; with NCI-H460 lung it was -74.2% (active); in the assay with HOP-92 NSCLC it was -27.9% (active). Moreover, the growth in the assay on NCI-H522 lung is -49.8% (active); in the assay on A549/ATCC NSCLC it was -2.28% (active); in the assay with 786-0 renal, -71.9% (active); in the assay on COLO 205 colon, -57.6% (active).
As to `COc1cc2c(cc1OCCCCN1CCN(C(=S)SCCC(C#N)(c3ccccc3)c3ccccc3)CC1)N=C[C@@H]1CCCN1C2=O`, the growth was -33.8% (active) with NCI-H23 lung; -44.2% (active) in the assay on NCI-H226 lung; -81.1% (active) in the assay with NCI-H322M lung; 7.67% (active) in the assay with HOP-62 NSCLC; -73.9% (active) in the assay with NCI-H460 lung; -72.4% (active) with HOP-92 NSCLC. Besides, the growth was -54.1% (active) with NCI-H522 lung, -32.1% (active) with A549/ATCC NSCLC, -85.2% (active) with 786-0 renal and -7.95% (active) in the assay on COLO 205 colon.
`COc1ccc(/C=C/c2c(C(=O)/C=C/c3ccccc3)c(C)nc3ccccc23)cc1`: the growth is 20% in the assay on NCI-H23 lung; 45.5% in the assay with NCI-H226 lung; 28.4% in the assay on NCI-H322M lung; -13.9% (active) in the assay with HOP-62 NSCLC; -48.1% (active) in the assay with NCI-H460 lung; 66.2% in the assay with HOP-92 NSCLC. Moreover, the growth was -24.5% (active) in the assay with NCI-H522 lung, 20.2% with A549/ATCC NSCLC, 13.5% with 786-0 renal and 3.63% (active) in the assay with COLO 205 colon.
With `O=C(Nc1ccc(Br)cc1)C1=NCCCCN1`, the growth in the assay on NCI-H23 lung was 85.1%; in the assay on NCI-H226 lung it was 93.1%; with NCI-H322M lung, 98.1%; with HOP-62 NSCLC it was 74.7%; in the assay with NCI-H460 lung it was 89.5%; in the assay on HOP-92 NSCLC it was 102%. The growth was 82.9% in the assay with NCI-H522 lung, 90.5% in the assay with A549/ATCC NSCLC, 96.2% in the assay with 786-0 renal and 110% in the assay with COLO 205 colon.
For the compound `Cc1c(CC(=S)N2CCOCC2)nnn1-c1cccc(C(F)(F)F)c1`, the growth in the assay on NCI-H23 lung is 107%; with NCI-H226 lung, 107%; in the assay with NCI-H322M lung, 109%; in the assay with HOP-62 NSCLC it was 101%; in the assay on NCI-H460 lung it was 103%; in the assay with HOP-92 NSCLC, 111%. The growth in the assay with NCI-H522 lung was 89.6%; in the assay with A549/ATCC NSCLC it was 107%; in the assay on 786-0 renal, 110%; in the assay on COLO 205 colon, 119%.
Turning to `CN1CCN(Cc2ccc(NC(=O)c3cncc(C#Cc4cnc(N)c5ccc(F)cc45)c3)cc2C(F)(F)F)CC1`, the growth in the assay on NCI-H23 lung was 30.1%; with NCI-H226 lung it was 28.2%; with NCI-H322M lung, 23.5%; with HOP-62 NSCLC it was 7.94% (active); in the assay with NCI-H460 lung it was -15.9% (active); in the assay on HOP-92 NSCLC, -6.92% (active). The growth in the assay with NCI-H522 lung is -81.1% (active); in the assay with A549/ATCC NSCLC, 24.4%; in the assay on 786-0 renal, -76.8% (active); in the assay with COLO 205 colon, -25.7% (active).
For the compound `NC1(CO)COC(c2ccccc2)OC1` (stereo not given), the growth in the assay with NCI-H23 lung was 109%; in the assay on NCI-H226 lung, 103%; in the assay with NCI-H322M lung, 100%; in the assay with HOP-62 NSCLC, 104%; with NCI-H460 lung, 108%; with HOP-92 NSCLC, 96.7%. For the same compound, the growth in the assay with NCI-H522 lung is 87.1%; in the assay with A549/ATCC NSCLC, 101%; with 786-0 renal, 106%; in the assay on COLO 205 colon, 107%.
